The source of these data is article PMC6212790, “How bacterial xenogeneic silencer rok distinguishes foreign from self DNA in its resident genome”.

Over roughly 33,000 sequences, “e-score” has its median near -0.038; the highest 2% begin near 0.33. Many of the other results were omitted from the sample, so the highest values are more common in it than they were.

In the experiment the target is T1, GST-Rok-C97-191 (Bacillus subtilis subsp. subtilis str. …, UniProt O34857 97-191).
T1 sequence: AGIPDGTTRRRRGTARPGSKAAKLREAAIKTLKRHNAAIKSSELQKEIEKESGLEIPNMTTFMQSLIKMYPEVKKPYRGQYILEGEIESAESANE
Kind of experiment: protein binding microarray; Rok is a gene silencer of Bacillus subtilis; high values mean tight binding. Particulars: protein: recombinant; tags: GST (pTH5325, pDEST15-Magic modified); dsDNA, one strand shown. The method in brief:
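Every oligonucleotide joins a 25-mer constant primer to a 35-mer variable part drawn from a de Bruijn sequence of order 10, so each non-palindromic 8-mer appears at least 32 times and each palindromic 8-mer 16 times. The preference for every 8-mer is reported as a unitless, rank-based enrichment score (E-score). This score spans 0.5 for the most favored 8-mer to −0.5 for the most disfavored.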
On to ATAGTAAC, for which the binding signal is 0.28 E-score.

Take AATTGGTA: the binding signal worked out at 0.331 E-score.

GATGCAGC: the binding signal stood at -0.0978 E-score.

Consider TAAAACGA, for which the binding signal was determined as 0.027 E-score.

Consider CTAAGTCA, for which the binding signal is -0.0334 E-score.

Take CAGTAAAA: the binding signal stood at 0.188 E-score.

Consider TAAGGCAA, for which the binding signal amounted to 0.0603 E-score.

GTGCTAGA: the binding signal is 0.197 E-score.

For the sequence GACTCGTA, the binding signal was -0.148 E-score.

Turning to AATCTAGT, the binding signal was found to be 0.282 E-score.

On to CTATATTA, for which the binding signal was 0.355 E-score.

In the case of ATCTATAG, the binding signal is 0.295 E-score.

As to CTAAATAC, the binding signal amounted to 0.287 E-score.

Turning to GGCTAGAC, the binding signal came out at -0.152 E-score.

With ATTTCGCG, the binding signal was 0.158 E-score.

Take ATGATAGA: the binding signal amounted to 0.36 E-score.

As for ACAACTAT, the binding signal turned out to be 0.321 E-score.

With CTTATTTC, the binding signal is 0.221 E-score.

Take GCTAAATA: the binding signal was found to be 0.32 E-score.

As to CTATATGC, the binding signal is 0.209 E-score.

Take GTCCAATA: the binding signal was found to be 0.0328 E-score.

Take ACCATAAC: the binding signal came to 0.0976 E-score.

Regarding AAGTATTA, the binding signal stood at 0.349 E-score.

Consider ACTATATC, for which the binding signal is 0.284 E-score.

With CCAACTCG, the binding signal turned out to be -0.0471 E-score.

Take CTAGTTGA: the binding signal was 0.2 E-score.

In the case of ATTAGTTA, the binding signal amounted to 0.336 E-score.

On to AAGGTAGT, for which the binding signal is 0.33 E-score.

For ACGCGGAA, the binding signal was determined as -0.0676 E-score.

On to ATAGTTTG, for which the binding signal worked out at 0.366 E-score.

For ACACTACT, the binding signal came to 0.18 E-score.

As to ATAGTTCC, the binding signal was 0.143 E-score.

Take CCAGTTGA: the binding signal amounted to -0.091 E-score.

With TCTGTCAA, the binding signal came to -0.116 E-score.

As for CTAGCAAC, the binding signal turned out to be 0.222 E-score.

Regarding ATTACTAA, the binding signal turned out to be 0.326 E-score.

For CGAAGCTA, the binding signal is 0.0414 E-score.

For ACAGCAAG, the binding signal is -0.0495 E-score.

Consider TAGATCAA, for which the binding signal was found to be 0.156 E-score.

ATGGCGCA: the binding signal is -0.0193 E-score.

Consider AGTACTAG, for which the binding signal came to 0.334 E-score.

GGTTTCTA: the binding signal is 0.353 E-score.

Take AAATATAC: the binding signal stood at 0.401 E-score.

On to GCTAATTA, for which the binding signal is 0.289 E-score.

GGTAGTAA: the binding signal turned out to be 0.396 E-score.

For AGCCTTAT, the binding signal was -0.11 E-score.

For the sequence ACAAATAA, the binding signal was found to be 0.246 E-score.

For the sequence AACTAGTG, the binding signal came out at 0.376 E-score.

GTATTATA: the binding signal is 0.388 E-score.

As for GATATGGA, the binding signal is 0.0314 E-score.

Consider AGACAGTA, for which the binding signal is 0.0933 E-score.

On to ACTGCGCG, for which the binding signal was -0.0406 E-score.

Regarding GACAAATA, the binding signal was 0.111 E-score.

With ACTAAATG, the binding signal is 0.226 E-score.

With GTAGTAAA, the binding signal is 0.338 E-score.

As to ATGTACTC, the binding signal was 0.178 E-score.

Regarding ATAATTTG, the binding signal turned out to be 0.344 E-score.

Regarding GTGTTACA, the binding signal is 0.168 E-score.

For AGAGGCAT, the binding signal was 0.0046 E-score.

Turning to GAAATTCA, the binding signal was 0.106 E-score.

AAATTTTC: the binding signal was 0.182 E-score.

In the case of ACAAGGGC, the binding signal turned out to be -0.198 E-score.

With AGCAGTCC, the binding signal came to -0.0761 E-score.

As for AAGTACTA, the binding signal came out at 0.385 E-score.

As for GATATAAC, the binding signal is 0.297 E-score.

Regarding AGTTCTAT, the binding signal stood at 0.242 E-score.

Turning to AAGTAATA, the binding signal was 0.29 E-score.

Take TGCTGGAA: the binding signal is -0.107 E-score.

For ATTTTGTA, the binding signal turned out to be 0.228 E-score.

For the sequence GAATTATA, the binding signal amounted to 0.24 E-score.

As to AGCATTTG, the binding signal was -0.0352 E-score.

Regarding AATATCTG, the binding signal is 0.2 E-score.

GGATAGTA: the binding signal is 0.142 E-score.

CATCTATA: the binding signal is 0.201 E-score.

As to CAAATTAC, the binding signal is 0.33 E-score.

Take ATTAGGGC: the binding signal was -0.073 E-score.

Regarding TATGACAA, the binding signal amounted to -0.00238 E-score.

Turning to GCATCCAA, the binding signal is -0.0621 E-score.

Take AAGTTTAA: the binding signal was found to be -0.0234 E-score.

As for AGAGTACT, the binding signal is 0.169 E-score.

On to CACTTATA, for which the binding signal stood at 0.281 E-score.

As for GCAACATA, the binding signal was 0.217 E-score.

Regarding TATATTAA, the binding signal came to 0.387 E-score.

With AACATCTT, the binding signal was 0.0861 E-score.

Consider TATCTAGA, for which the binding signal is 0.159 E-score.

For the sequence ACATGTAC, the binding signal came to 0.331 E-score.

For the sequence ACTCTACC, the binding signal worked out at -0.0607 E-score.

For the sequence CGTGCACC, the binding signal is -0.199 E-score.

Consider TGTACAAA, for which the binding signal came out at 0.355 E-score.

On to GCTAGTTA, for which the binding signal turned out to be 0.284 E-score.

For TACATATA, the binding signal stood at 0.349 E-score.

With CTATTAAA, the binding signal amounted to 0.0376 E-score.

For the sequence CCTATATC, the binding signal stood at 0.0424 E-score.

Regarding AAAAAATA, the binding signal came out at 0.323 E-score.

For ATATAATG, the binding signal is 0.3 E-score.

Take ACTATACA: the binding signal was found to be 0.302 E-score.

On to AAAACTGC, for which the binding signal was found to be -0.0367 E-score.

With CTCTTTAC, the binding signal was 0.0967 E-score.

For CTTATATC, the binding signal is 0.117 E-score.

Take CAAATGTA: the binding signal is 0.269 E-score.

With TAATTAGA, the binding signal worked out at 0.324 E-score.

Take GTACAGTA: the binding signal was 0.283 E-score.

With ATGCAAGC, the binding signal was found to be -0.0317 E-score.

In the case of TAGTCACA, the binding signal turned out to be 0.123 E-score.

With AATCTATC, the binding signal worked out at 0.421 E-score.

Consider CCACTTAG, for which the binding signal is -0.0775 E-score.

In the case of ATTAGGAA, the binding signal was -0.056 E-score.

Take ATAGCTAC: the binding signal is 0.31 E-score.

For the sequence AGTAAAAG, the binding signal was 0.267 E-score.

Consider GAATCTAC, for which the binding signal amounted to 0.423 E-score.

As to CATTCTAA, the binding signal is 0.12 E-score.

As to AGTTTCCG, the binding signal turned out to be 0.112 E-score.

On to CTACCCGC, for which the binding signal was determined as -0.0513 E-score.

On to ATTTGTAA, for which the binding signal was 0.203 E-score.

Turning to GCGGGGAA, the binding signal was -0.189 E-score.

AACTATAT: the binding signal is 0.415 E-score.

Consider ACCTTGCT, for which the binding signal is -0.156 E-score.

On to CCAGCGTC, for which the binding signal was -0.163 E-score.

As to CAATCTAA, the binding signal amounted to 0.232 E-score.

As for ATTTACTC, the binding signal was determined as 0.234 E-score.

Turning to GATAGCAA, the binding signal was 0.137 E-score.

For the sequence AACATATT, the binding signal came to 0.24 E-score.

In the case of ACTAGAAA, the binding signal is 0.4 E-score.

On to AAATTACT, for which the binding signal was 0.358 E-score.

Regarding CAATGTAC, the binding signal was 0.204 E-score.

ACTATACG: the binding signal is 0.0223 E-score.

As for GGAATCTA, the binding signal came to 0.339 E-score.

On to ACTAAATC, for which the binding signal came to 0.35 E-score.

In the case of TAAACTAA, the binding signal turned out to be 0.234 E-score.

Consider CATTCTAG, for which the binding signal came to 0.202 E-score.

Turning to CTTCTAGC, the binding signal came to 0.138 E-score.

As for ATGTCGCC, the binding signal is -0.0714 E-score.

Regarding AACAGCTC, the binding signal is 0.087 E-score.

On to GGAGAAAC, for which the binding signal worked out at -0.116 E-score.

As for AAACAAGA, the binding signal stood at 0.025 E-score.

Turning to GCCATTTA, the binding signal came out at -0.19 E-score.

Take TAATTCTA: the binding signal came out at 0.331 E-score.

As for CCAACCTA, the binding signal was -0.0204 E-score.

As for TAAATAAA, the binding signal is 0.162 E-score.

As for CACTTGGC, the binding signal turned out to be -0.143 E-score.

Regarding AAGGAGCG, the binding signal worked out at -0.2 E-score.

Regarding TAATAATA, the binding signal turned out to be 0.424 E-score.

In the case of AGCAATGA, the binding signal was -0.189 E-score.

On to AGAGCCAG, for which the binding signal was -0.194 E-score.

As for TGAGGTAA, the binding signal came to 0.126 E-score.

In the case of GTAATACA, the binding signal came to 0.258 E-score.

Regarding ATATGTAC, the binding signal was 0.309 E-score.

For the sequence CACTAAAA, the binding signal amounted to 0.299 E-score.

Consider CACTAGTA, for which the binding signal was 0.253 E-score.

As for GTACTGCA, the binding signal is 0.119 E-score.

On to GATATATA, for which the binding signal was 0.358 E-score.

As to CATAATGA, the binding signal came out at 0.175 E-score.

In the case of CCAGAAAG, the binding signal is -0.066 E-score.

Consider ACTACTCA, for which the binding signal is 0.265 E-score.

As to CCGACGTA, the binding signal came to -0.0042 E-score.

For the sequence AGAAACTC, the binding signal was 0.0994 E-score.

ACGGGAGA: the binding signal was found to be -0.12 E-score.

As for ACGAACTC, the binding signal came out at -0.0425 E-score.

Regarding ATAATTGC, the binding signal is 0.26 E-score.

With AGTCTATC, the binding signal is -0.0937 E-score.

Consider CCGGCAAG, for which the binding signal is -0.0857 E-score.

For GAATAAAA, the binding signal stood at 0.119 E-score.

Consider ATACCTAT, for which the binding signal was 0.323 E-score.

Turning to ACATAGAT, the binding signal amounted to 0.33 E-score.

As for GATTTCTA, the binding signal was found to be 0.357 E-score.

Consider GAAGCTGA, for which the binding signal was 0.014 E-score.

For ATACATAA, the binding signal stood at 0.273 E-score.

Take ACAAAACG: the binding signal was found to be -0.11 E-score.

For GCCGTAAA, the binding signal was found to be -0.0195 E-score.

Consider ACAGAGAG, for which the binding signal was -0.125 E-score.

For the sequence CGTGCAGC, the binding signal is -0.0438 E-score.

As for TAACTATA, the binding signal was found to be 0.347 E-score.
